# Source: PubChem BioAssay (Tox21)
# “And” between values parts separate entries of the source, which are not always exact repeats. Equal values may be shown once. Inconclusive results are not listed. Some compounds were tested as several samples or in several runs, with calls that do not always agree. Unmarked numbers belong to inactive results. The source made the active and inactive calls. The call rests on the fitted dose curve; in most records, active means well fitted curve in the direction sought with a large enough effect in the repeat runs; inconclusive means weak or mixed curves; inactive means no such curve, though single readings can be large; an effect the other way counts as inactive or inconclusive.
# Assay: qHTS RealTime-Glo MT Cell Viability Assay in HEK293 cells - 40 hour (AID 1224874); further: nearly all actives have a fitted effect of over 50% in size; further: potency means the concentration at half of the fitted maximal effect
# Settings: RealTime-Glo luminescence; max response: stronger effect = lower value
# Outline: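 HEK293 cells mixed with RealTime-Glo reagents (NanoLuc plus cell-permeant prosubstrate) at 600 cells/well, preincubated 5 h at 37 C/5% CO2, then given 23 nL compound in DMSO. Nonlytic luminescence from viable cells was read at 0, 8, 16, 24, 32 and 40 h.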
# On the % scale 0 is the no-effect control and ±100 the full control effect.
Structure (SMILES),max response,Potency
CCCCCl,1.53%,–
CC(C)(C)NCC(O)c1cc(Cl)c(N)c(C(F)(F)F)c1 (stereo not given),3.67%,–
O=C(Cc1ccccc1)OCCc1ccccc1,2.91%,–
N#CC(C#N)=C(C#N)C#N,20.6%,–
O=C(O)COc1cc(Cl)c(Cl)cc1Cl,6.38%,15.5 µM (active)
CCCC(C)(COC(N)=O)COC(=O)NC(C)C (stereo not given),-11.3% and 0.58%,–
CN1CC[C@]23c4c5ccc(O)c4O[C@H]2[C@@H](O)C=C[C@H]3[C@H]1C5,1.75%,–
CCOP(=S)(S)OCC,2.46%,–
C=CCc1ccccc1O,7.74%,–
CC(C)(C)OOC(C)(C)CCC(C)(C)OOC(C)(C)C,9.43%,–
O=S(=O)(c1ccccc1)c1ccccc1,1.49%,–
O=C(O)c1ccc(=O)[nH]c1,5.8%,–
CCNC(=O)NC(=O)/C(C#N)=N/OC,18.1%,–
C=CCOCC1CO1 (stereo not given),-8.98%,–
CCCSP(=S)(OCC)Oc1ccc(SC)cc1 (stereo not given),3.34%,–
CCOP(=S)(OCC)Oc1ccc(S(C)=O)cc1 (stereo not given),6.56%,–
C=C(C)C(=O)OCCCCOC(=O)C(=C)C,5.43%,–
C=C(Cl)Cl,8.47%,–
Clc1ccc(Cl)c(Cl)c1,-1.09% and 2.8%,–

Structure (SMILES),max response,Potency
NNCCO,-1.69%,–
O=C(N[C@H]1CN2CCC1CC2)c1ccc2c(c1)OCCO2,0.421%,–
ClCc1ccccc1Cl,-3.09%,–
Nc1ccccc1C(=O)OCCc1ccccc1,–,24.5 µM (active)
O=C=NC1CCCCC1,8%,–
c1ccc2c(c1)sc1ccccc12,0.709% and -2.64%,–
N#CC1(N=NC2(C#N)CCCCC2)CCCCC1,-7.83%,–
CCOC(C(=O)OCCN(C)C)(c1ccccc1)c1ccccc1,-21.4%,–
CC1(C)CC(=O)CC(C)(C)N1[O],2.69%,–
CCC[N+](CCC)(CCC)CCC,6.01%,–
Nc1cc(Cl)cc(C(=O)O)c1Cl,1.89% and 6.4%,–
C[C@H]1[C@@H]2Cc3ccc(O)cc3[C@@]1(C)CCN2C,-5.05%,–
CCCCCCCCCCCCN(C)C,-4.6%,–
CC(C)(C)NCC(O)c1ccccc1Cl (stereo not given),4.08%,–
COc1cc(C[C@@H](C)N)c(OC)cc1Br,-17.7%,–
CCCCNC(=O)OCC#CI,–,21.8 µM (active) and 24.5 µM (active)
CC(C)CCCCCCCOC(=O)c1ccccc1C(=O)OCCCCCCCC(C)C,11.2%,–
C1CS1,12%,–

# Assay: A CellTox Green Cytotoxicity Assay to monitor cytotoxicity in HEK293 cells - 24 hour (AID 1224875); further: nearly all actives have a fitted effect of over 45% in size
# Settings: CellTox Green fluorescence; series mostly up to 76.8 µM
# Outline: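 HEK293 cells premixed with CellTox Green dye were seeded at 600 cells/well and left 5 h at 37 C/5% CO2 before pin transfer of 23 nL compound in DMSO. Fluorescence from dye bound to dead-cell DNA was read during 40 h treatment.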
Structure (SMILES),Potency,activity change
CCCCCl,inactive,–
CC(C)(C)NCC(O)c1cc(Cl)c(N)c(C(F)(F)F)c1 (stereo not given),inactive,–
O=C(Cc1ccccc1)OCCc1ccccc1,inactive,–
N#CC(C#N)=C(C#N)C#N,inactive,–
O=C(O)COc1cc(Cl)c(Cl)cc1Cl,inactive,–
CCCC(C)(COC(N)=O)COC(=O)NC(C)C (stereo not given),inactive,–
CN1CC[C@]23c4c5ccc(O)c4O[C@H]2[C@@H](O)C=C[C@H]3[C@H]1C5,inactive,–
CCOP(=S)(S)OCC,inactive,–
C=CCc1ccccc1O,inactive,–
CC(C)(C)OOC(C)(C)CCC(C)(C)OOC(C)(C)C,inactive,–
O=S(=O)(c1ccccc1)c1ccccc1,inactive,–
Nc1c(Br)cc(Br)c2c1C(=O)c1ccccc1C2=O,–,"-4.1% [at 15.8 µM, stronger effect = higher value]"
COc1cc(CC(C)N)c(OC)cc1Br (stereo not given),inactive,–
O=C(O)c1ccc(=O)[nH]c1,inactive,–
CCNC(=O)NC(=O)/C(C#N)=N/OC,inactive,–
C=CCOCC1CO1 (stereo not given),inactive,–
CCCSP(=S)(OCC)Oc1ccc(SC)cc1 (stereo not given),inactive,–
CCOP(=S)(OCC)Oc1ccc(S(C)=O)cc1 (stereo not given),inactive,–
C=C(C)C(=O)OCCCCOC(=O)C(=C)C,inactive,–

Structure (SMILES),Potency,activity change
C=C(Cl)Cl,inactive,–
Clc1ccc(Cl)c(Cl)c1,inactive,–
NNCCO,inactive,–
O=C(N[C@H]1CN2CCC1CC2)c1ccc2c(c1)OCCO2,inactive,–
ClCc1ccccc1Cl,inactive,–
O=C=NC1CCCCC1,inactive,–
c1ccc2c(c1)sc1ccccc12,inactive,–
N#CC1(N=NC2(C#N)CCCCC2)CCCCC1,inactive,–
CCOC(C(=O)OCCN(C)C)(c1ccccc1)c1ccccc1,inactive,–
CC1(C)CC(=O)CC(C)(C)N1[O],inactive,–
CCC[N+](CCC)(CCC)CCC,inactive,–
Nc1cc(Cl)cc(C(=O)O)c1Cl,inactive,–
C[C@H]1[C@@H]2Cc3ccc(O)cc3[C@@]1(C)CCN2C,inactive,–
CCCCCCCCCCCCN(C)C,inactive,–
CC(C)(C)NCC(O)c1ccccc1Cl (stereo not given),inactive,–
COc1cc(C[C@@H](C)N)c(OC)cc1Br,inactive,–
CC(C)CCCCCCCOC(=O)c1ccccc1C(=O)OCCCCCCCC(C)C,inactive,–
C1CS1,inactive,–
